Among all 62,000 compounds or so, about 100 (0.16%) were called active. For the sample, actives were picked, then their nearest neighbours and some compounds at random. Unmarked numbers belong to inactive results.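 The calls were made as follows: active = inhibition above 20% in each of the two 10-compound mixture wells holding the compound; inactive = the rest.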

The assay deals with Complement C1s subcomponent (Homo sapiens) (UniProt P09871). The assay can be described thus: complement C1s protease inhibitors, primary screen, biochemical, 10-compound mixtures (AID 538).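 Also: 0% = enzyme wells lacking compound mixture and 100% = no-enzyme blank wells.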 The settings on record: purified C1s, fluorogenic AMC substrate, pooled mixtures; screened at 5 µM (by protocol).
Complement C1s subcomponent (Homo sapiens), sequence (P09871 16-437 limits assumed): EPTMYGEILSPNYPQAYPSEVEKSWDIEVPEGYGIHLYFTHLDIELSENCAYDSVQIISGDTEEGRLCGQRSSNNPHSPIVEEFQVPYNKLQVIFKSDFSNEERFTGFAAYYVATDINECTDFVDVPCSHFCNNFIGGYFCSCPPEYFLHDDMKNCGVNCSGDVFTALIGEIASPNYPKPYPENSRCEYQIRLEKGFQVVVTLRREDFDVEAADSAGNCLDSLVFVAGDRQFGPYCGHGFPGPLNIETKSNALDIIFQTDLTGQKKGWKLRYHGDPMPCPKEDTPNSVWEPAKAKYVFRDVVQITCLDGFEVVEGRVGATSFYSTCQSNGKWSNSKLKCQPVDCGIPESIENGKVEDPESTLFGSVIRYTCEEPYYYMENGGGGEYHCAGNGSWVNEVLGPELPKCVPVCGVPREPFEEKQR
Complement C1s subcomponent (Homo sapiens), sequence (P09871 438-688 limits assumed): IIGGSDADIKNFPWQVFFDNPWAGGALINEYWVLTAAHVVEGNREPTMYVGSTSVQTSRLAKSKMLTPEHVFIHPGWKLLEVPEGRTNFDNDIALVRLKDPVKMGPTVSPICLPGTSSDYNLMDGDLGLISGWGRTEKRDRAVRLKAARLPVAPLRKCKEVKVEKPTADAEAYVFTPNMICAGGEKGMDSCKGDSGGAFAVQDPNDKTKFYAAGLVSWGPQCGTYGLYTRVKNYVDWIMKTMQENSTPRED
`C=CCn1c(SCC(=O)NC23CC4CC(CC(C4)C2)C3)nc(O)cc1=O`: the mean inhibition % of two 10-compound mixtures (stronger effect = higher value) is -25.2%.
On to `CC(C)(C)NC(=O)C(c1ccco1)N(Cc1ccc2c(c1)OCO2)C(=O)Cn1nnc2ccccc21` (stereo not drawn), for which the mean inhibition % of two 10-compound mixtures (stronger effect = higher value) was 22% (active).
As for `Cc1nc(C)c(C(=O)Nc2cccc(C)c2C)o1`, the mean inhibition % of two 10-compound mixtures (stronger effect = higher value) is 22% (active).
Regarding `COC(=O)Cn1c(=NC(=O)CSCC(=O)Nc2cc(C)on2)sc2ccccc21`, the mean inhibition % of two 10-compound mixtures (stronger effect = higher value) is 5.49%.
Then `CCCC1C(c2ccccc2)C(C#N)(C#N)C2(C#N)CC1(N)NC2=O` (stereo not drawn), with 13.4%.
The same measure for `COc1cccc(C(=O)Nc2c3c(nn2-c2cccc(C)c2C)CS(=O)(=O)C3)c1OC`: -0.81%; for `COc1cc(C(O)c2nc3ccccc3n2C)cc(OC)c1OC` (stereo not drawn): -4.52%; for `Cc1ccc(C2CC(=O)NC(SCC(=O)OCc3ccccc3)=C2C#N)o1` (stereo not drawn): -61.3%.
In the case of `Cc1occc1C(=O)N1CCCc2ccccc21`, the mean inhibition % of two 10-compound mixtures (stronger effect = higher value) was -1.12%.
Then `COC(=O)c1ccc(Oc2nc(NC(C)C)nc(SC)n2)cc1`, with -1.35%; and `COC(=O)C(C)Sc1ccc2nnc(-c3cccc(F)c3)n2n1` (stereo not drawn), with -5.87%.
Take `CCOC(=O)n1c(SCC(=O)N(CC)CC)nc2ccccc21`: the mean inhibition % of two 10-compound mixtures (stronger effect = higher value) is 12.2%.
In the case of `COC(=O)c1cccc(NC(=O)CN2CCC(NC(=O)c3cc(OC)c(OC)c(OC)c3)CC2)c1`, the mean inhibition % of two 10-compound mixtures (stronger effect = higher value) is -69.7%.
Take `Cc1cccc(N2CCN(S(=O)(=O)c3ccc4c(c3)c(=O)n(C)c(=O)n4C)CC2C)c1` (stereo not drawn): the mean inhibition % of two 10-compound mixtures (stronger effect = higher value) was 12.1%.
In the case of `CC(C)Nc1nc(N(c2ccccc2)c2ccccc2)nc(-n2ccnc2)n1`, the mean inhibition % of two 10-compound mixtures (stronger effect = higher value) was 9.18%.
`Cc1ccc2c(c1)NCC(C(=O)NC1CCC(C)CC1)O2` (stereo not drawn): the mean inhibition % of two 10-compound mixtures (stronger effect = higher value) was -7.38%.
As for `O=S(=O)(/C=C/c1ccccc1)NCCc1ccccn1`, the mean inhibition % of two 10-compound mixtures (stronger effect = higher value) was -2.77%.
Regarding `CC(C)c1ccc(OCC(O)Cn2cnc3ccccc32)cc1` (stereo not drawn), the mean inhibition % of two 10-compound mixtures (stronger effect = higher value) is -21.9%.
Then `CCN=C1SC(CC(=O)Nc2ccc(C)cc2)C(=O)N1CC` (stereo not drawn), with -15%; and `CCC(=O)Nc1cccc(NC(=O)CSc2nnnn2C2CCCC2)c1`, with 2.81%.
Then `Cc1ccc(CNC(=O)C2CC(=O)N(C3CCCCCCC3)C2)cc1` (stereo not drawn), with -34.1%; and `C#CCN1C(=O)C(O)(CC(=O)c2cc(OC)ccc2OC)c2ccccc21` (stereo not drawn), with 11.6%.
Regarding `CCNC(=O)N1CCNC(=O)C1CC(=O)Nc1ccc(C(=O)OCC)cc1` (stereo not drawn), the mean inhibition % of two 10-compound mixtures (stronger effect = higher value) was -35.7%.
With `CC(=O)Nc1ccc(S(=O)(=O)N2CCSCC2)cc1`, the mean inhibition % of two 10-compound mixtures (stronger effect = higher value) was 10.8%.
Consider `Cc1ccc(C(=O)N2CCCCCC2)cc1Br`, for which the mean inhibition % of two 10-compound mixtures (stronger effect = higher value) was 48.4%.
Take `CCCCCC(=O)Nc1ccc2oc(-c3ccncc3)nc2c1`: the mean inhibition % of two 10-compound mixtures (stronger effect = higher value) was -5.25%.
`O=C(C(Cc1ccccc1)n1cccc1)N1CCN(C2CCCCC2)CC1` (stereo not drawn): the mean inhibition % of two 10-compound mixtures (stronger effect = higher value) is 11.2%.
With `CCCn1c(SCC(=O)c2ccc3c(c2)OCCO3)nnc1C(C)C`, the mean inhibition % of two 10-compound mixtures (stronger effect = higher value) was -7.42%.
As for `O=C1CC(c2ccccc2)CC(O)=C1C=NCCN1CCOCC1` (stereo not drawn), the mean inhibition % of two 10-compound mixtures (stronger effect = higher value) was 17.3%.
Consider `CCn1ncc(C2=NOC(C(=O)Nc3ccccc3C(=O)OC)C2)c1C` (stereo not drawn), for which the mean inhibition % of two 10-compound mixtures (stronger effect = higher value) is 1.96%.
In the case of `O=C(NCC12CC3CC(C1)CC(CNC(=O)N1CCCC1)(C3)C2)N1CCCC1`, the mean inhibition % of two 10-compound mixtures (stronger effect = higher value) is 13.6%.
Consider `Cn1c(=O)c2[nH]c(NCC3CCCO3)nc2n(-c2ccccc2)c1=O` (stereo not drawn), for which the mean inhibition % of two 10-compound mixtures (stronger effect = higher value) was 64.6% (active).
Regarding `CCOC(=O)c1cccc(NC(=O)CCc2c(C)nc3ncnn3c2C)c1`, the mean inhibition % of two 10-compound mixtures (stronger effect = higher value) is 2.35%.
The same measure for `c1cc(-c2nn[nH]n2)ccc1CN1CCCCC1`: 14.2%.
On to `CCOc1ccc(Cn2nnc(C(=O)NCc3ccccc3)c2N)cc1`, for which the mean inhibition % of two 10-compound mixtures (stronger effect = higher value) is -16.1%.
As to `O=C1CC(c2cccc(Br)c2)C2=C(CCCC2=O)N1` (stereo not drawn), the mean inhibition % of two 10-compound mixtures (stronger effect = higher value) was 17.2%.
Take `Cc1nc2ccccc2c2oc(C(=O)NCC3CCCO3)cc12` (stereo not drawn): the mean inhibition % of two 10-compound mixtures (stronger effect = higher value) is -97.9%.
In the case of `CCCC(=O)Nc1ccc(C(=O)NCCCn2ccnc2)cc1`, the mean inhibition % of two 10-compound mixtures (stronger effect = higher value) was 14.7%.
Regarding `CCCS(=O)(=O)N1CCC(C(=O)NCCCN(C)Cc2ccccc2)CC1`, the mean inhibition % of two 10-compound mixtures (stronger effect = higher value) is 2.46%.
In the case of `COc1ccccc1-c1cc(C(=O)NCCCn2ccnc2)no1`, the mean inhibition % of two 10-compound mixtures (stronger effect = higher value) was 9.65%.
The same measure for `COc1ccc(-c2cc3ccc(OCc4nn[nH]n4)cc3oc2=O)cc1`: -281%; for `O=c1[nH]nc(CSCc2ccccc2Cl)[nH]1`: -7.92%; for `COc1cccc(N2C(=O)CC(N3CCN(S(=O)(=O)c4ccccc4)CC3)C2=O)c1` (stereo not drawn): -26.5%.
As for `Cc1cccc(OCC(O)Cn2c(=N)n(CCN3CCOCC3)c3ccccc32)c1` (stereo not drawn), the mean inhibition % of two 10-compound mixtures (stronger effect = higher value) was 3.52%.
`CS(=O)(=O)N(C(=O)NC(=O)NC1CCS(=O)(=O)C1)C1CCCCC1` (stereo not drawn): the mean inhibition % of two 10-compound mixtures (stronger effect = higher value) is -74.3%.
On to `CCOC(=O)CCC(=O)OCC(=O)NC(C)C1CC2CCC1C2` (stereo not drawn), for which the mean inhibition % of two 10-compound mixtures (stronger effect = higher value) was -1.13%.
As to `CCCc1cc(=O)[nH]c(SCc2ccc(C#N)cc2)n1`, the mean inhibition % of two 10-compound mixtures (stronger effect = higher value) is -9.73%.
The same measure for `COc1cccc(-n2c(SCC(=O)NC3CCCCC3)nc3n[nH]c(C)c3c2=N)c1`: -13.5%.

The values above are taken from PubChem BioAssay AID538 (PCMD, 2006).
